Sampled rows, rich in hits. Any-hit rate of the full collection: about 0.52%.
Vif-A3F inh: blocks the Vif interaction with APOBEC3F | HeLa A3F-eYFP + Vif (tagged APOBEC3F with the HIV-1 protein that degrades it), YFP fluorescence increase | Potency, µM (doses to about 46.1 µM), inactives show top-dose activity, negative = active | 0.2% of 390,000 active; further: % of control where 0% means no effect; nearly all actives have a fitted effect of over 65% in size
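HeLa cells stably expressing A3F-eYFP plus Vif, plated and incubated overnight at 37 deg C, then exposed to compounds overnight at 37 deg C. Blocked degradation read as raised yellow fluorescence (Ex 488/Em 500-530).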
PINK1 modulator: changes PINK1 expression. 0.2% of 410,000 active. PINK1 immunofluorescence, high-content cytometry, 24 h. Potency, µM (highest dose often 76.6 µM), inactives show at the top dose activation (PINK1 increase), actives largely listed as activators; active means well fitted activation curve with a large enough effect; inconclusive means small, poorly fitted or top-dose-only effect; cell line not stated here; further: % of control where 0% means no effect; nearly all actives have a fitted effect of over 65% in size
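Compound titrations (5 concentrations, 24 h) on a stable cell line; DMSO and CCCP controls. Endpoint: fixed-cell PINK1 immunofluorescence with mitochondrial, cell and nuclear markers, scanned by microplate cytometer.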
Vif-A3G inh: inhibitors of Vif-APOBEC3G interaction; HeLa A3G-eYFP + Vif (tagged APOBEC3G with the HIV-1 protein that degrades it), YFP fluorescence, overnight; Q9HC16; Potency, µM (top dose mostly 46.1 µM), inactives show at the highest dose activity, negative = active, actives largely listed as inhibitors; 0.076% of 410,000 active; AID 602310; further: on the % scale 0 is the no-effect control and ±100 the full control effect; nearly all actives have a fitted effect of over 60% in size
Target sequence (Q9HC16 whole entry, looked up): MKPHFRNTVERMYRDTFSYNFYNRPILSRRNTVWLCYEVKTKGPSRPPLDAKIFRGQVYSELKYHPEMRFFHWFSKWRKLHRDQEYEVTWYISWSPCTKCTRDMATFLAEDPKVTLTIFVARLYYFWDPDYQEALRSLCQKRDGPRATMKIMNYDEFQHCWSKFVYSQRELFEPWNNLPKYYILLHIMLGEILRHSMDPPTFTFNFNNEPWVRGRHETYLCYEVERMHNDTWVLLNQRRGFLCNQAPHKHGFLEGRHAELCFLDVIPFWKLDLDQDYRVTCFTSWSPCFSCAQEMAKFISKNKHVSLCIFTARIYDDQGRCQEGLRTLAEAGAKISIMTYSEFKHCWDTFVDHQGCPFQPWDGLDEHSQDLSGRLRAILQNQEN
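Read-out is eYFP fluorescence (Ex 488/Em 500-530) from Vif-expressing HeLa A3G-eYFP cells; more signal means A3G escaped Vif-mediated degradation. Cells plated overnight, compound pinned in, incubated overnight at 37 deg C.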
Epigenetic derep: regulators of epigenetic silencing causing reporter derepression in mouse cells; murine LDR cells, GFP reporter derepression, 30 h; Potency, µM (titrated, usually from 53.9 µM), for inactives: at the top dose GFP activation, actives largely listed as activators; 0.2% of 280,000 active; further: % of control where 0% means no effect; nearly all actives have a fitted effect of over 60% in size
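Readout is the number of GFP-expressing murine LDR cells, counted by cytometry following washing. Cells were treated with compound for 30 h at 37 C; the stably integrated CMV-GFP locus is normally silent.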
Starred values were filed as active, the others as inactive; ? = inconclusive; / = no result shown; ! = a repeat was not active; [ ] = dose if it differs, or a comment. Unless noted, the call rests on the fitted dose curve; in most records, active means well fitted curve in the direction sought with a large enough effect; inconclusive means small, poorly fitted or top-dose-only effect, or another doubt; inactive means no such curve, though single readings can be large; an effect the other way counts as inactive or inconclusive. Potency means the concentration at half of the fitted maximal effect.

SMILES	Vif-A3F inh	PINK1 modulator	Vif-A3G inh	Epigenetic derep
CCOC(=O)c1c(NC(=O)c2ccc(C)cc2)sc2c1CCCCC2	-4%	2%	-5%	-2%
Cc1cccc(N(C(=O)c2nsc(Cl)c2Cl)C(C(=O)NC2CCCC2)c2ccc(O)cc2)c1C (stereo unspecified)	0%	45µM*	-5%	1%
CCCN(CCC)c1ccc(/C=C/c2ccnc3ccccc23)cc1	/	/	11µM*	/
COc1cc(/C=C2\SC(=S)N(Nc3ncc(C(F)(F)F)cc3Cl)C2=O)ccc1O	22µM*	3%	?	1%
CCn1c2ccccc2c2cc(NC(=O)c3ccc(Br)o3)ccc21	-13%	1%	?	14µM*
COC(=O)c1sc(NC(=O)c2cc(-c3ccccc3)nc3ccccc23)c(C#N)c1C	-18%	5.6µM*	-13%	-1%
O=Cc1s/c(=N\S(=O)(=O)c2ccccc2)n(CCCCl)c1Cl	28µM*	-1%	?	?
O=C(Nc1ccccc1N1CCOCC1)c1ccccc1NS(=O)(=O)c1ccc(F)cc1	6%	2%	-1%	-1%
CCCCCc1c(-c2ccc(F)cc2)ncn1CCc1ccccc1OC	/	-1%	/	/
N#C/C(=N\Nc1ccc([N+](=O)[O-])cc1)C(N)=S	4%	25µM*	7%	2%
CCOC(=O)c1ccc(NC(=O)Cn2nc(SC)c(S(=O)(=O)c3ccc(Cl)cc3)c2N)cc1	1%	18µM*	-4%	-2%
COc1ccc(C(C(=O)NC2CCCC2)N(C(=O)c2snc(-c3ccc(F)cc3)c2N)c2ccccc2)cc1 (stereo unspecified)	-4%	13µM*	1%	0%
CCN1CCCC1CNC(=O)c1cnn(-c2nccc(-c3ccco3)n2)c1C1CC1 (stereo unspecified)	/	-1%	/	/
O=c1c(-c2ccccc2)nc2cnc(Nc3ccccc3)nc2n1C[C@H]1CCCO1	/	6%	/	/
O=C(NCC1Cc2cc(F)cc(-c3cnccn3)c2O1)c1cccc(-c2ccccc2F)c1 (stereo unspecified)	/	1%	/	/
COc1cc2c(cc1NC(=O)COc1ccccc1OC)oc1ccccc12	6%	14µM*	1%	-5%
CS(=O)(=O)c1ccc(-c2ccc3c(c2)CC(CNC(=O)C2(N4CCOCC4)CCCCC2)O3)cc1 (stereo unspecified)	/	0%	/	/
Cc1ccc(-c2ccnc(-n3ncc(C(=O)N4CCCCC4c4cccnc4)c3C3CC3)n2)o1 (stereo unspecified)	/	-1%	/	/
COc1ccc([C@H]2O[C@@H](c3ccc(OC)c(OC)c3)[C@H](C)[C@@H]2C)cc1OC	/	/	/	-1%
COc1cc(/C=C2\SC(=S)N(Nc3ccccc3)C2=O)ccc1O	?	1%	?	0%
CCOC(=O)COn1c(=O)c(-c2ccc(Br)cc2)[n+]([O-])c2ccccc21	1.8µM*	9%	0%	/
CC[n+]1c(/C=C2\C=C(C)CC(C)(C)C2)sc2ccccc21	-16%	13µM*	-16%	10%
COc1ccc(-c2cn3c(n2)sc2cc(C(=O)NC4CCCCC4)ccc23)cc1	6%	1%	-4%	0%
Cc1onc(-c2c(F)cccc2Cl)c1C(=O)O/N=C(\N)c1ccc([N+](=O)[O-])o1	5%	-1%	22µM*	-2%
COc1cc2c(cc1OC)-c1nc3ccccc3c(=O)n1C(C)(C)C2	2%	2%[38.3 µM]	0%	0%
SMILES	Vif-A3F inh	PINK1 modulator	Vif-A3G inh	Epigenetic derep
CC(C)c1ccc(NC(=O)C2CCN(S(=O)(=O)c3ccc(Br)s3)CC2)cc1	-8%	3%	1%	9%
COCc1c(C(=O)N2CCN(c3ccccc3)CC2)cnn1-c1nccc(-c2ccco2)n1	/	4%	/	/
COc1ccc(OC)c(CN2CCOc3ccc(CN4CCC(O)(c5cccnc5)CC4)cc3C2)c1	/	-1%	/	/
COC(=O)c1cc(CNC(=O)c2ccc3ncccc3c2)cc(NC(=O)c2ccccc2Cl)c1	/	0%	/	/
COc1ccccc1N1CCN(c2nc(CNC(=O)C3CC34CCCC4)nc3ccccc23)CC1 (stereo unspecified)	/	0%	/	/
CCOC(=O)c1c(-c2ccccc2)csc1NC(=O)/C(C#N)=C/c1ccc(O)c(OC)c1	?	15%	6%	25µM*
COc1ccc(CN2CCCC(n3cc(C(=O)N4CCCCC4)nn3)C2)c(OC)c1 (stereo unspecified)	/	1%	/	/
NC(=O)C1CCN(c2nc3ccccc3nc2NS(=O)(=O)c2ccc(Br)cc2)CC1	25µM*	0%	-1%	/
N#C/C(=C\c1ccc(-c2ccc(F)cc2F)o1)c1nc2ccccc2[nH]1	11µM*	22%	11µM*	7.9µM*
O=C1CC(CC(=O)N2CC3CCCC2C3)(c2cccc(F)c2)C(=O)N1Cc1cccnc1 (stereo unspecified)	/	0%	/	/
O=C(NCc1ccc(OC(F)(F)F)cc1)c1cccc2c1C(=O)c1ccc(N3CCC(Cc4ccccc4)CC3)cc1S2(=O)=O	?	16%	-9%	/
Cc1cc(C)nc(-c2cccc3c2OC(CNC(=O)c2ccc(Cn4nc(C)cc4C)cc2)C3)n1 (stereo unspecified)	/	0%	/	/
COc1ccc(C(=O)NCCN2Cc3cc(C)ccc3OC(C)C2)c(OC)n1 (stereo unspecified)	/	-1%	/	/
COc1ccc(F)c(CN2CCC3(CCC(CNC(=O)c4cc(C)nn4C)O3)CC2)c1 (stereo unspecified)	/	1%	/	/
O=c1c2ccccc2nc2n1CCc1c-2[nH]c2ccccc12	-9%	4%	-1%	3%
CCOC(=O)c1ccc(-c2ccc(/C=C(\C#N)c3nc4ccc(C)cc4[nH]3)o2)cc1	/	6%	/	1.6µM*
Cc1cccc2c(=O)n3c(cc12)-c1[nH]c2ccccc2c1CC3	22µM*	?	-26%	/
Cc1occc1C(=O)N/N=C/c1ccc(-c2ccccc2)cc1	14%	10%	2%	/
O=C1Nc2ccccc2Oc2cc([N+](=O)[O-])cc(Oc3ccccc3)c21	?	15%	?	?
CCCCCNC(=O)C(C#N)c1nc2ccccc2nc1N1CCCC1 (stereo unspecified)	7.1µM*	5%	-17%	0%
NC(=S)n1[nH]c(-c2ccc([N+](=O)[O-])cc2)c(N=Nc2ccccc2[N+](=O)[O-])c1=O	2%	4%	1%	0%
COc1ccc(-c2cc(C)cc3c2OC(CNC(=O)/C=C/c2ccncc2)C3)nn1 (stereo unspecified)	/	1%	/	/
Cc1occc1C(=O)N/N=C/C(Br)=C/c1ccccc1	?	2%	-14%	22µM*
O=C(NCc1cc(C(F)(F)F)ccc1Cl)c1cccc2c1C(=O)c1ccc(N3CCOCC3)cc1S2(=O)=O	10µM*	?	3%	/
CCN(CC)c1ccc(/C=C/c2cccc[n+]2C)c(OC)c1	-530%	10µM*	7.9µM*	/
CC(=O)Nc1ccc2nc(NC(=O)c3ccco3)sc2c1	-2%	1%	-3%	/

Source: PubChem BioAssay
